# Values without a mark were called inactive.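 How the source made its calls: active = AUC reduced over 20% with Padj below 0.05 in at least 2 of 3 replicates; inactive = otherwise.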
# Experiments:
# Experiment in all cases: growth AUC relative to DMSO control (median of replicates) (fraction); higher = more growth (less inhibition), active = hit call of the paper
# Settings in all cases: 20 µM; 24 h
# [1] = test system: Akkermansia muciniphila
# Outline: (§1)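 Each value is the median of three biological replicates, grown on separate days, of a gut bacterial monoculture incubated anaerobically at 37 °C in mGAM with 20 µM compound (1% DMSO). Cultures started at OD600 0.05 and were read at OD600 hourly for 24 h, with the minimum OD set to 0. Area under the growth curve was normalised to the plate median of solvent-only wells, or to row and column medians on the industrial chemical plate.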
# [2] = test system: Bacteroides caccae
# Outline: as §1
# [3] = test system: Bacteroides clarus
# Outline: as §1
# [4] = test system: Bacteroides dorei
# Outline: as §1
# [5] = test system: Bacteroides stercoris
# Outline: as §1
# [6] = test system: Bacteroides thetaiotaomicron
# Outline: as §1
# [7] = test system: Bacteroides uniformis
# Outline: as §1
# [8] = test system: Bifidobacterium longum subsp. longum
# Outline: as §1
# [9] = test system: Clostridium difficile
# Outline: as §1
# [10] = test system: Collinsella aerofaciens
# Outline: as §1
Compound,growth AUC [1],growth AUC [2],growth AUC [3],growth AUC [4],growth AUC [5],growth AUC [6],growth AUC [7],growth AUC [8],growth AUC [9],growth AUC [10]
CCOC(=O)/C=C(C)/C=C/C[C@@H](C)CCCC(C)C,0.915,0.985,1.03,1.01,1.12,0.986,0.984,0.949,1.06,0.982
CCc1cccc(C)c1N(C(=O)CCl)C(C)COC (stereo not given),1.03,0.884,1.01,0.995,1.26,1,0.935,1.07,0.979,1.02
O=c1oc2ccccc2c(O)c1C1CC(c2ccc(OCc3ccc(C(F)(F)F)cc3)cc2)Cc2ccccc21 (mixture of isomers),0.908,0.919,0.548 (active),1.02,0.176 (active),0.97,0.989,0.525 (active),0.0158 (active),0.788 (active)
CCCCC(O)(Cn1cncn1)c1ccc(Cl)cc1Cl (stereo not given),0.965,0.944,0.96,0.97,1.22,0.92,0.971,1.02,0.92,1
CCOC(=O)CCN(SN(C)C(=O)Oc1cccc2c1OC(C)(C)C2)C(C)C,1.1,1.04,0.985,1,0.982,1.02,1.05,1.01,0.999,0.978
COc1ccccc1N,1,1.02,1.04,1.01,1.16,1.02,1.02,1.05,1.01,1.02
CCCCN(CC)c1c([N+](=O)[O-])cc(C(F)(F)F)cc1[N+](=O)[O-],0.993,1,0.964,1.01,1,1.02,0.99,1.01,1.11,1.04
CN(C)C(CSC(N)=O)CSC(N)=O.Cl,1.13,0.993,1.04,1.08,1.02,1.06,1.15,1.05,1,1.03
O=S(=O)(Oc1ccc(Cl)cc1)c1ccc(Cl)cc1,1.09,0.97,0.998,0.812,0.973,0.972,0.995,1.02,1.01,0.961
COc1cnc(OC)n2nc(NS(=O)(=O)c3c(OCC(F)F)cccc3C(F)(F)F)nc12,0.962,1.03,1.01,0.993,0.991,1.01,1.01,0.994,0.993,0.991
ClC1(Cl)C2(Cl)C3(Cl)C4(Cl)C(Cl)(Cl)C5(Cl)C3(Cl)C1(Cl)C5(Cl)C24Cl (stereo not given),0.866,0.966,0.972,1.01,1.06,1,0.937,0.846,1,0.94
COP(=S)(OC)Oc1c(Cl)cc(C)cc1Cl,0.999,0.966,0.993,0.964,0.958,1.01,0.97,0.98,0.985,0.975
COC(=O)NCc1cc(/C(C)=N/OCc2cccc(C)n2)ccc1Cl,1.06,0.965,0.947,0.946,0.972,0.944,0.808,0.981,0.956,1.01
CC(C)(C)N(NC(=O)c1ccc(Cl)cc1)C(=O)c1ccccc1,0.852,0.973,0.986,0.983,1.02,0.939,1.01,1.04,1.11,1.02
O=C(O)COc1ccc(Cl)cc1Cl,0.866,1.03,0.979,0.996,0.986,1,0.998,1,1.02,0.988
CCNc1nc(Cl)nc(NC(C)(C)C#N)n1,0.889,1.02,0.983,1.04,0.946,0.998,0.986,0.946,1.05,0.997
CCOc1cc(OP(=S)(OC)OC)nc(CC)n1,0.924,1.03,1,1.01,1.13,0.994,0.996,1.01,0.997,1.03
CCSC(C)CC1CC(=O)C(/C(CC)=N/OC/C=C/Cl)=C(O)C1 (mixture of isomers),1.13,1.05,1.03,1.01,1.11,1.01,1.02,1.01,1.04,1.04
CC(C)N(Cc1ccccc1)C(=O)C(C)(C)C,1.11,0.928,0.976,0.936,0.958,0.98,0.999,1.04,0.937,0.92
CCS(=O)(=O)Oc1ccc2c(c1)C(C)(C)CO2,0.972,1,0.967,1.01,1.01,0.99,1.01,1.04,1.03,1.01
Oc1ccccc1-c1ccccc1,1.03,1.04,1.03,1.02,1.04,1.01,1.01,0.965,1.04,1.01
CC(Oc1ccc(Oc2ccc(Cl)cc2Cl)cc1)C(=O)O (racemic),0.812,0.991,0.875,0.997,0.851,0.989,0.98,0.903,1.02,0.995
CCc1cc(C)cc(CC)c1-c1c(OC(=O)C(C)(C)C)n2n(c1=O)CCOCC2,1.01,0.906,1,0.992,1.22,1.01,1,0.952,0.944,1
Cc1ccccc1[N+](=O)[O-],1,0.996,1,1.02,1.01,1.01,0.995,0.991,1,1
ClC1C(Cl)C(Cl)C(Cl)C(Cl)C1Cl (mixture of isomers),0.921,0.981,0.932,1.01,0.826,0.986,0.916,0.921,0.982,1
CCc1cccc(CC)c1N(COC)C(=O)CCl,0.942,1,0.991,0.949,1.08,0.957,0.985,1,0.974,0.989

# Source: the supplement of paper PMC12669032
